Assay outcomes: PubChem, National Center for Advancing Translational Sciences (NCATS)
Compounds with a hit are over-represented: about 7.6% of the library has one in this group of screens.
Giardia killer: kills Giardia lamblia; Giardia lamblia trophozoite viability; activity change, % at 7.66 µM, hits read low; actives 0.15% (n = 340,000); AID 540267; in the data active = activity change below about -80%; inconclusive = between about -30% and that limit;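 note: parasites exposed to compound for two days anaerobically before the ATP read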
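Compounds were tested on trophozoites seeded at 100 cells/well and held 48 hrs at 37 deg C anaerobically. An ATP-based luminescent kit measured the remaining live cells.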
Gal4-VP16 FLuc: inhibits Gal4-VP16 luciferase reporter, ROR gamma counter-screen; Drosophila S2 Gal4-VP16 UAS-luciferase, luminescence, 20 h; Potency, µM (doses to about 53.6 µM), usual class: inhibitors; actives 3.5% (n = 310,000);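 note: Gal4-VP16 expression switched on by copper sulfate through the metallothionein promoter; nearly all actives have a fitted effect of over 50% in size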
BRCA1 expr act: increases BRCA1 expression; actives 1.1% (n = 380,000); MCF7-BRCA1-FFLuc reporter, luminescence, 48 h; response scale: scaled: vehicle 0%, 10 µM genistein 100%; AID 624202; Potency, µM (series often up to 46.1 µM), most hits filed as activators; note: nearly all actives have a fitted effect of over 80% in size
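MCF7-BRCA1-FFLuc cells, 2000/well in phenol-red-free MEM, attached 2 h then treated 48 h at 37 C. Luciferase luminescence read 15 min after reagent; normalized to genistein maximum activation (10microM) and DMSO, concentration-response fitted.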
p53 reactivator: re-activators of mutant p53. H1299 p53-A138V BP100-luciferase reporter, luminescence, 24 h. Potency, µM (highest dose often 92.2 µM), usual class: activators. actives 0.063% (n = 320,000); note: nearly all actives have a fitted effect of over 45% in size
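H1299 (p53-null), stable ts p53-A138V + BP100-Luc; 1000 cells/well, Opti-MEM/10% FBS; cpd 4 pt, 1:5; 24 h, 37 deg C, 5% CO2; detection reagent 10 min RT; luminescence.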
RORg inh: ROR gamma (mouse) transcription inhibition; actives 5.4% (n = 310,000); Drosophila S2 Gal4-RORgamma UAS-luciferase reporter, 20 h; AID 2551; Potency, µM (titrated, usually from 53.6 µM), most hits filed as inhibitors; P51450; note: nearly all actives have a fitted effect of over 60% in size
Target sequence (P51450 whole entry, looked up, the tested form may be a part): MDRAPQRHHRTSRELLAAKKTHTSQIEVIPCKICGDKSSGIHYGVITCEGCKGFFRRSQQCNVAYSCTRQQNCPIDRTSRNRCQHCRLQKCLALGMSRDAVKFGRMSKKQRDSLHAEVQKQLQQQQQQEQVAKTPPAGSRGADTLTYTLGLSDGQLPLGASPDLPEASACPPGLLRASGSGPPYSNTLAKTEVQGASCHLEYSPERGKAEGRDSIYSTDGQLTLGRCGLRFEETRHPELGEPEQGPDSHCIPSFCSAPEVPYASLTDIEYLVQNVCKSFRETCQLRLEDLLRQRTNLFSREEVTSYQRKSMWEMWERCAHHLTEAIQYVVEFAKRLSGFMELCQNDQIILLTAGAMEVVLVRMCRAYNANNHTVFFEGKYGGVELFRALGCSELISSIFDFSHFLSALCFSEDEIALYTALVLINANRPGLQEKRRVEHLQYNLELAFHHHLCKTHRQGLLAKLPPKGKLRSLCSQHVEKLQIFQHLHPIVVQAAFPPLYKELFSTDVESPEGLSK
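ROR gamma transcriptional activity was tracked as Gal4-UAS luciferase output in stably transfected Drosophila Schneider cells, with compound added 1 hr before 700 uM copper sulfate induction and a 20 hr ambient-temperature incubation.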
ELG1 repair inh: ELG1-dependent DNA repair inhibition | HEK293T ELG1-luciferase reporter, luminescence, 16 h; DNA damage induced by 5-fluorouridine | Potency, µM (titrated, usually from 46.1 µM), usual class: inhibitors | actives 2.3% (n = 330,000) | AID 504467; note: nearly all actives have a fitted effect of over 55% in size
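Overnight (16 hr) co-exposure of 2,000 cells/well to 5-fluorouridine and compound at 37 °C preceded detection. Luciferase was quantified via ONE-Glo luminescence; loss of signal denotes inhibition.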
Numbers stand for hits; n = inactive; u = inconclusive; x = no result given; [ ] = dose if it differs, or a comment. Unless noted, calls come from the whole dose curve; as a rule, active = well fitted curve in the direction sought with a large enough effect; inconclusive = small, poorly fitted or top-dose-only effect, or another doubt; inactive = no such curve, though single readings can be large; an effect the other way counts as inactive or inconclusive.

SMILES	Giardia killer	Gal4-VP16 FLuc	BRCA1 expr act	p53 reactivator	RORg inh	ELG1 repair inh
CCOC(=O)c1c(NC(=O)CN(CC)CC)sc2c1CCC2	n	u	n	n	12.6µM	n
Nc1cccnc1Sc1ccc([N+](=O)[O-])cn1	n	u	n	n	3.98µM	n
O=C(NN=C1CCN(Cc2ccccc2)CC1)c1ccccc1O	n	u	n	n	10µM	n
CCCS(=O)(=O)NC(=O)C1(C)CCN(C(=O)c2cc3ccccc3s2)C1 (configuration not stated)	x	x	n	x	x	x
O=C(C[C@H]1C/C=C\CC[C@@H](Cc2ccc(F)cc2)C(=O)OC[C@H]2CCCN2C1=O)N[C@H](CO)Cc1ccccc1	n	x	n	n	x	23.1µM
COc1ccc(C(=O)N[C@H](C(=O)OCc2nc3ccsc3c(=O)[nH]2)C(C)C)cc1	n	x	n	n	x	n
CC(C)(C)OC(=O)[C@H](Cc1ccccc1)NC(=O)c1nc[nH]c1C(=O)NC1CCN(C(=O)OC(C)(C)C)CC1	n	7.08µM	n	n	5.01µM	n
COc1cc2cc(/C=C/C(=O)c3ccco3)c(Cl)nc2cc1OC	n	7.94µM	n	n	u	n
Cc1cc(C)c(Cn2cnc3ccccc32)c(C)c1	n	n	n	n	5.62µM	n
CN(C)C(=S)NC(=O)C12CC3(C)CC(C)(CC(C)(C3)C1)C2	n	n	n	n	2.5µM	n
Cc1ccccc1NC(=S)N(Cc1ccco1)C(C)c1ccccn1 (configuration not stated)	n	u	n	n	13µM	n
CCC(C(=O)NC(C)(C)C)N(Cc1ccco1)C(=O)Cn1nnc(-c2ccc(F)cc2)n1 (configuration not stated)	n	n	n	n	n	u
CCOC(=O)c1sc(N/N=C/c2ccc(N(C)C)cc2)nc1C	n	11µM	n	x	u	n
CCCCOc1ccc(-c2nnc(N)s2)cc1	n	n	6.3µM	n	u	u
Cc1cc(OCCCC(=O)NC2=NCCS2)ccc1Cl	n	u	n	n	n	n
CCN1C[C@@H]2[C@@H]3C(=O)N(Cc4ccccc4)C(=O)[C@@H]3[C@](C)(C1=O)N2C(=O)c1ccc(C(F)(F)F)cc1	n	x	n	x	x	x
CCN(CC)c1ccc(NC(=S)NC(=O)c2ccco2)cc1	n	16µM	u	n	4µM	u
CCOC(=O)[C@]12CCC=C1N(Cc1ccc(Cl)cc1Cl)C(=O)[C@H](CC(=O)N1CCSCC1)C2	x	x	n	x	x	x
COc1cc(NC(=S)N2CCN(C/C=C/c3ccccc3)CC2)cc(OC)c1	n	u	n	n	11µM	n
O=C(Nc1ccnc(=O)[nH]1)c1sc2ccccc2c1Cl	n	n	5.6µM	n	n	u
CN(CC(=O)Nc1cccc(F)c1)C(=O)COc1ccc2c(c1)CCC2	n	x	n	n	x	n
CC(C)(C)OC(=O)[C@H](Cc1ccccc1)NC(=O)c1nc[nH]c1C(=O)N1CCN(c2ccccc2)CC1	n	u	n	n	n	n
CCCc1nc([N+](=O)[O-])c(S(=O)(=O)c2ccccc2)n1CC(C)C	n	u	n	n	u	n
COc1ccccc1C(=O)N1CCN=C1c1ccccc1	n	n	n	n	n	n
CCOC(=O)c1ccc(C(=O)OCC)c(NC(=S)Nc2ccc([N+](=O)[O-])cc2OC)c1	n	2.8µM	n	u	2.2µM	u
SMILES	Giardia killer	Gal4-VP16 FLuc	BRCA1 expr act	p53 reactivator	RORg inh	ELG1 repair inh
CCC(C)[C@@H](C(=O)NCC1CCC(C(=O)O)CC1)n1nnc2ccccc2c1=O (some centres not stated)	n	n	n	n	n	n
COCCNc1nc(-c2ccc(OC)cc2)c(-c2ccc(OC)cc2)s1	n	n	n	n	11.2µM	20.6µM
COc1ccc(-n2nc([N+](=O)[O-])c(=NCCc3ccccc3)n2O)cc1	u	n	n	n	n[10 µM]	u
COCCN(C(=O)COC(=O)C1(C)CC1(Cl)Cl)c1c(N)n(Cc2ccccc2)c(=O)[nH]c1=O (configuration not stated)	n	n	n	n	n	n
COc1ccc(/C=N/Nc2nc3ccccc3[nH]2)cc1OC	n	n	n	u	n	u
COc1ccc(C(=O)N2CCN(Cc3ccc4c(c3)OCO4)CC2)cc1OC	n	n	n	x	n	n
COc1ccc(N2C(=O)CC(NNc3nc4ccccc4s3)C2=O)cc1 (configuration not stated)	n	n	n	n	n	n
O=c1[nH][nH]c(-c2ccccc2O)c1C(C[N+](=O)[O-])c1ccc(Cl)cc1Cl (configuration not stated)	n	n	n	n	n	n
O=C(Nc1ncccc1O)c1cc2ccccc2o1	n	x	n	x	x	u
N#C/C(=C(/O)COC(=O)CSc1ccc2ccccc2c1)c1nc2ccccc2[nH]1	n	14µM	n	u	7.1µM	u
O=C(CCS(=O)(=O)c1ccc(Cl)cc1)Nc1nc(-c2cccnc2)cs1	n	n	n	u	n	u
CCOC(=O)c1cnc(-n2nc(C)cc2C)nc1NC(C)c1ccccc1 (configuration not stated)	n	2.2µM	n	n	1.4µM	u
COc1ccc(CCNC(=O)c2ccc(C)s2)cc1OC	n	n[10 µM]	n	n	n	n
CCN(CC)S(=O)(=O)c1ccc(NC(=O)Cc2cccs2)cc1	n	n[10 µM]	n	n	n	u
CCc1nc2c(OCc3ccccc3C)cccn2c1N(C)C(=O)CC(C)C	x	x	n	x	x	x
Cn1nc(-c2ccc(Cl)cc2)nc2c(=O)n(C)c(=O)nc1-2	-103	n	n	n	u	u
CCC(C)Nc1nc(N)c([N+](=O)[O-])c(N2CCCCCC2)n1 (configuration not stated)	n	n	n	n	n	n
O=C(Cn1c(=O)n(-c2ccccc2)c(=O)c2ccc(C(=O)NCc3ccc4c(c3)OCO4)cc21)Nc1ccc(Br)cc1	x	x	n	x	x	x
CCOc1ccc(CN(C)C(=O)c2ccc3ccccc3n2)cc1	n	n	n	n	n	n
Cc1ccc(S(=O)(=O)N2CCOCC2)cc1C(=O)OCC(=O)N(Cc1ccccc1)C(C)C	n	x	n	n	x	20.6µM
COc1ccc(S(=O)(=O)N/N=C\c2ccc([N+](=O)[O-])o2)c(OC)c1	n	n	n	n	n	n
O=C(Nc1ccc(-c2nc3ncccc3o2)cc1)c1ccc([N+](=O)[O-])o1	-93.7	u	n	n	n	n
c1cc2c(cc1CNc1ccc(N3CCOCC3)cc1)OCO2	n	x	4.47µM	u	x	u
O=C(CNC(=O)c1ccccc1)N/N=C/c1ccc([N+](=O)[O-])o1	u	17.8µM	n	n	n	u
O=C(c1cc(-c2ccc(Cl)cc2)n(-c2ccc(Cl)c(Cl)c2)n1)N1CCOCC1	n	u	n	n	2.2µM	u
COCCn1c(=NC(=O)c2cc(-c3cccs3)nc3ccccc23)sc2cc(S(N)(=O)=O)ccc21	n	n	n	n	u	6.5µM
Cc1ccc(NC(=O)CN(C)CC(=O)Nc2c(C)cccc2C)c(Br)c1	n	n	n	n	u	7.3µM
COc1ccc2nc3c(c([Si](C)(C)C(C)(C)C)c2c1)Cn1c-3cccc1=O	x	11.2µM	x	x	12.6µM	x
O=[N+]([O-])c1cc(-c2nnc(Nc3ccc(O)cc3)c3ccccc23)ccc1N1CCOCC1	n	u	n	n	n	18.4µM
